# Pf growth 48h: inhibits P. falciparum growth in the first generation, 48 h | P. falciparum luciferase growth in erythrocytes, 48 h | Potency, µM (series often up to 28.7 µM), for the others: at the top dose activity change, negative = inhibition, actives largely listed as inhibitors | 310,000 compounds, 5.9% hits | AID 504832; note: potency is the fitted concentration of half-maximal effect
#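 First compound was added to culture medium, then infected red cells at 0.1% parasitemia and 2% hematocrit (final). After incubation at 37 C under 5% CO2, luciferase detection reagent was dispensed and light output recorded.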
# LASV entry inh: blocks Lassa virus binding to or entry into cells | AID 540256 | Lassa virus pseudotype entry inhibition, cell reporter | Potency, µM (highest dose often 37.9 µM), inactives show at the highest dose activity change, negative = inhibition, most hits filed as inhibitors | 300,000 compounds, 1.2% hits; calls by dose curve; tested in HEK293 cells; note: potency is the fitted concentration of half-maximal effect; nearly all actives have a fitted effect of over 50% in size
# MARV entry inh: blocks Marburg virus binding to or entry into cells | AID 540276 | Potency, µM (series often up to 37.8 µM), for the others: top-dose activity change, negative = inhibition, usual class: inhibitors | 300,000 compounds, 1.8% hits | Marburg virus pseudotyped entry inhibition, cell reporter; calls by dose curve; tested in HEK293 cells; note: potency is the fitted concentration of half-maximal effect
# Pf growth 96h: P. falciparum growth inhibition at 96 hours; P. falciparum luciferase reporter growth, 96 h; 320,000 compounds, 6.9% hits; AID 504834; Potency, µM (series often up to 28.7 µM), for inactives: top-dose activity change, negative = inhibition, most hits filed as inhibitors; note: potency is the fitted concentration of half-maximal effect
#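 Two-generation exposure (96 h) targets delayed-death phenotype. Reporter parasites carrying integrated firefly luciferase, in red cells at 2% hematocrit and 0.05% parasitemia final, kept at 37 C, 5% CO2; luminescence loss indicates inhibition.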
# HCV inh: inhibitors of hepatitis C virus infection. Huh7.5.1 HCVcc-Cre infection, luciferase reporter, 44 h. Potency, µM (titrated, usually from 41.8 µM), for inactives: at the highest dose activity change, negative = inhibition, hits mostly inhibitors. 340,000 compounds, 3.4% hits. AID 651820; note: potency is the fitted concentration of half-maximal effect
#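 Luciferase read-out (15 sec integration) after a 15 min room-temperature substrate step quantifies HCVcc-Cre infection. Cells, 1,000 per well, had compound added 4 h post-plating, then virus at ~0.5 moi, and were cultured 44 h.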
# HCMV inh: inhibitors of human cytomegalovirus. 410,000 compounds, 4.5% hits. AID 1259415. HFF cells, HCMV-luciferase reporter, 72 h; active compounds read low. activity change, negative = inhibition, % at 57.5 µM; in the data active = activity change below about -60%; inconclusive = no clear call, values can overlap the other calls; inactive = above about -39%
#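 Inhibition of viral replication was scored as loss of reporter luminescence in HFFs infected with HCMV-luciferase (MOI 1 PFU/cell) for 72 h; compounds tested at 2 doses, normalized to buffer and Salinomycin controls.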
# An asterisk follows results filed as active; i = inactive; ? = inconclusive; . = no result shown; [ ] = dose if it differs, or a comment. Rows were chosen to be rich in hits. Some 14% of all compounds tested hit in one or more screens of this group. Unless noted, calls come from the whole dose curve; as a rule, active = well fitted inhibition curve with a large enough effect; inconclusive = small, poorly fitted or top-dose-only effect, or another doubt; inactive = no such curve, though single readings can be large or run the other way. % is set by controls: 0 for no effect and ±100 for the full control effect.
SMILES,Pf growth 48h,LASV entry inh,MARV entry inh,Pf growth 96h,HCV inh,HCMV inh
COc1ccc(NC(=O)NCc2ccc3c(c2)OCO3)cc1OC,9%,3%,-7%,?,?,-14
COc1cc(NC(=O)CCS(=O)(=O)c2ccc3c(c2)CC(=O)N3C)cc(OC)c1OC,.,?,.,.,.,9
CCOc1cc(/C=N/NC(=O)Cc2ccc(C(F)(F)F)cc2[N+](=O)[O-])ccc1O,2%,-2%,2%,12%,-26%,-61*
Nc1ccc2ccc3cccc[n+]3c2c1,0.41µM*,-10%[46.1 µM],-14%[46.1 µM],?,7.1µM*,-25
CCSc1nc2cc(OC)c(OC)cc2c(=O)n1CC,-3%,-22%,0%,16%,5µM*,-21
Cc1c(C#N)c(NC(=O)CCl)n(Cc2ccc(F)cc2)c1C,?,.,.,?,?,-68*
CCCCCCC(=O)Cc1cc(OC)c(OC)cc1/C=C(/C(C)=O)C(=O)OC,.,.,-11%[14.2 µM],.,.,.
Cc1cccc(NS(=O)(=O)c2cccc3cccnc23)n1,8%,.,.,1.7µM*,12%,-15
O=S(=O)(Nc1nccs1)c1cnc(Cl)c(Br)c1,-2%,-2%,-2%,7%,9%,-101*
O=C(c1ccc(Cl)cc1)N1CCCCC(Sc2nnc(-c3ccc4c(c3)OCO4)o2)C1=O (stereo not drawn),59%,?,?,4%,-2%,-67*
COc1ccc(-c2nc(CN3CCCCC3c3cccnc3)c(C)o2)c(F)c1 (stereo not drawn),9.3µM*,-24%[46.1 µM],?,?,?,11
CN(CC(=O)Nc1ccccc1Br)C(=O)COc1ccc2ccccc2c1,1%,.,.,11%,?,0
O=C(CSc1nnc(-c2ccncc2)o1)NCc1ccccc1Cl,3%,-2%,-28%,-16%,-11%,-15
COc1ccc(CCN2C(=O)c3ccccc3C2c2nnnn2-c2c(C)cccc2C)cc1OC (stereo not drawn),.,.,.,.,.,-28
CNC(=S)N1CCn2cccc2C1c1cccnc1 (stereo not drawn),?,-7%,-14%,-178%,6%,31
Nc1nc(N)c(N=Nc2ccc(S(N)(=O)=O)cc2)c(=O)[nH]1,22%,.,.,-21%,-25%,2
O=C(/C=C/c1ccccc1)Nc1nc(-c2ccncc2)cs1,?,?,?,?,7.9µM*,-63*
NC(=O)c1ccc(Cn2c(C(=O)c3cc(Cl)c(N)c(Cl)c3)c3ccccc3[n+]2[O-])cc1,?,.,.,?,-2%,96
COc1cccc(C(=O)NC2CCCN(C3Cc4ccccc4C3)C2)c1OC (stereo not drawn),-13%,.,.,4%,-4%,0
COc1cc(N/N=C(\C)c2ccc(O)c(C)c2)nc(-c2ccccc2)n1,?,?,?,?,?,-90*
O=C(CN(c1ccc(Cl)c(C(F)(F)F)c1)S(=O)(=O)c1ccccc1)N1CCc2ccccc2C1,.,-14%[46.1 µM],.,.,.,-17
C=C(CN(C)C)C(=O)c1ccc(C)cc1C,.,?,?,.,?,-77*
COCCn1c(SCC(=O)Nc2ccc(Cl)c(S(=O)(=O)N(C)C)c2)nc2ccccc21,12µM*,1%,?,.,?,1
Fc1cccc(F)c1/C=N/Nc1ccccn1,170%,.,.,327%,-5%,-31
CCCCCCNC(=O)N[C@H](Cc1ccc(O)cc1)C(=O)NCCC[C@H]1CN2C(=NC[C@H]2CCC)N1CC1CCC1,7.4µM*,.,.,2.9µM*,.,.
SMILES,Pf growth 48h,LASV entry inh,MARV entry inh,Pf growth 96h,HCV inh,HCMV inh
COC(=O)c1ccc2nc(-c3ccccc3)c(Cc3ccccc3OC)n2c1,.,.,.,.,.,7
CN(C)[C@@H]1C(=O)C(C(=O)NCN2CCCC2)=C(O)[C@@]2(O)C(=O)C3=C(O)c4c(O)cccc4[C@@](C)(O)C3CC12 (stereo partly drawn),-4%,-1%,?,-6%,-5%[8.37 µM],.
Nc1nc(SCc2ccccc2[N+](=O)[O-])c2ncn(Cc3ccccc3)c2n1,.,-13%[46.1 µM],?,.,11µM*,3
CCOc1ccccc1NC(=O)CC1C(=O)NCCN1C(=O)c1ccc(F)cc1 (stereo not drawn),.,8%[46.1 µM],-20%[46.1 µM],.,.,9
Cc1ccc(CNC(=O)CO/N=C/c2ccc3c(c2)OCO3)cc1,-8%,-16%,2%,23%,22%,12
COc1ccccc1NC(=O)c1cnc(SCC(=O)NCCc2ccccc2)n(C)c1=O,-18%,-24%,-6%,-3%,14%,26
COc1cc(CCCN2C(N)=NC[C@@H]2Cc2ccc(O)cc2)cc(OC)c1OC,?,.,.,2.3µM*,6%,-5
O=C(c1cc(-c2ccccc2Cl)nc2ccc(Br)cc12)N1CCN(c2ccccn2)CC1,.,?,?,.,-4%,-90*
C/C(=N\Nc1cccc2cccnc12)c1ccccn1,i,?,?,i,6.3µM*,196
CCN(CC)S(=O)(=O)c1ccc2oc(C(=O)N3CCc4ccccc4C3)c(C)c2c1,?,?,1%,9.3µM*,-23%,.
COc1cc(CCN2C(=O)c3cccc4cccc(c34)C2=O)c(S(=O)(=O)NCCO)cc1OC,?,-15%,-2%,?,-5%,61
COc1ccc(C2=NOC(Cn3nc(C(=O)NCc4cccc(C(F)(F)F)c4)cc3-c3ccccc3)C2)cc1 (stereo not drawn),4.7µM*,.,.,4.7µM*,?,?
Cc1ccc(CNc2ncnc3cc(Cl)ccc23)o1,.,0%,-7%,?,11µM*,12
Cc1cc(C(=O)O)ccc1N=Cc1c(O)ccc2ccccc12,49%,?,13%,12µM*,-17%,4
CCCCn1c(CN2CCN(c3ccccc3)CC2)nc2c1c(=O)n(C)c(=O)n2C,?,.,.,?,7.1µM*,.
CCOC(=O)Cc1csc(NC(=O)c2c(O)c3ccccc3n(CCC(C)C)c2=O)n1,?,-10%,?,-18%,10µM*,-2
O=c1nc(-c2ccccc2)cc(C(F)(F)F)[nH]1,?,-8%,19%,?,7%,12
Cc1ccc(N2CC(C(=O)N3CCCCC3)CC2=O)cc1C (stereo not drawn),12%,.,.,-24%,3%,-61*
Cc1ccc(C)c(N2CCN(CCCNC(=O)Cn3cccc3C(=O)c3ccccc3C)CC2)c1,?,?,?,44%,11µM*,-94*
Cn1c(SCc2cccc(F)c2)nc2c([nH]c3ccccc32)c1=O,.,-3%[46.1 µM],.,.,.,22
CC/C=C/CC(=O)N[C@@H](c1ccccc1)[C@@H](O)C(=O)O[C@H]1C[C@@]2(O)[C@@H](OC(=O)c3ccccc3)C3[C@](C)(C(=O)[C@H](OC(C)=O)C(=C1C)C2(C)C)[C@@H](O)C[C@H]1OC[C@@]31OC(C)=O (stereo partly drawn),0.47µM*,.,.,0.33µM*,-27%,-91*
Cc1ccc(Cl)cc1N1CCN(CCCNc2ncnc3onc(-c4ccc(Cl)cc4)c23)CC1,.,-1%[46.1 µM],?,.,.,4
O=S(=O)(c1ccc(O)cc1)c1ccc(O)cc1,20%,.,.,?,0%,-14
COc1ccc(NS(=O)(=O)c2cccc3cccnc23)cc1,-8%,4%,-25%,?,8%,-8
OC(CN1CCOCC1)CN1CCOCC1,1%,3%,0%,-12%,2%,-65*

# Screening results from PubChem BioAssay.
